# From paper PMC7862700, “An all-to-all approach to the identification of sequence-specific readers for epigenetic DNA modifications on cytosine”
# Columns and labels:
# Experiment in all cases: DAPPL (digital affinity profiling via proximity ligation, sequencing); 10 mM Tris-HCl pH 7.5, 50 mM NaCl, 1 mM DTT, 4% glycerol, room temperature, 30 min; GST-TFs on glutathione beads, 16-mer random dsDNA library, 0.1% formaldehyde crosslink after washing; high values mean tight binding
# Conditions in all cases: protein: recombinant; tags: N-terminal GST; dsDNA, one strand shown
# [1] = target: T1, ELK1 (Homo sapiens, UniProt P19419 1-428)
# T1 sequence: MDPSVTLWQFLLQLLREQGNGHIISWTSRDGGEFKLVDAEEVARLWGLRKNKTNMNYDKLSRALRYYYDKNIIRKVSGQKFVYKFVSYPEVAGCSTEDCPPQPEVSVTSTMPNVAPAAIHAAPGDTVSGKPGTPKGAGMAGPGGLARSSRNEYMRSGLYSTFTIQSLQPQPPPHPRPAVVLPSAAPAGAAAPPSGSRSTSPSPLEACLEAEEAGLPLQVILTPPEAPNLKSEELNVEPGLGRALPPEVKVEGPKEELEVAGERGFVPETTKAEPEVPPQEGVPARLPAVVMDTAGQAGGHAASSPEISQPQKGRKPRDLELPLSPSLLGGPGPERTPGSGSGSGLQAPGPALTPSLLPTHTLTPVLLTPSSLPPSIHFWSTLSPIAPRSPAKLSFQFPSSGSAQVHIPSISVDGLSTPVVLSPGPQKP
# How it was run: (§1)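 The binding signal reported is, for every hexamer, its read frequency for a factor over its read frequency for the tag-only sample. Reads came from pools of yeast-expressed, GST-fused human transcription factors on glutathione beads, barcoded with DNA and mixed with that sample, which were incubated with 200 nmole of a random double-stranded 16-mer DNA library in Tris/NaCl/DTT/glycerol buffer at room temperature for 30 min. After washing, the pools were crosslinked with 0.1% formaldehyde, proximity-ligated with BsaI/T4 ligase for 1 h at 37 °C, PCR-amplified and sequenced on an Illumina NextSeq500.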
# [2] = target: T2, GABPA (Homo sapiens, UniProt Q06546 1-454)
# T2 sequence: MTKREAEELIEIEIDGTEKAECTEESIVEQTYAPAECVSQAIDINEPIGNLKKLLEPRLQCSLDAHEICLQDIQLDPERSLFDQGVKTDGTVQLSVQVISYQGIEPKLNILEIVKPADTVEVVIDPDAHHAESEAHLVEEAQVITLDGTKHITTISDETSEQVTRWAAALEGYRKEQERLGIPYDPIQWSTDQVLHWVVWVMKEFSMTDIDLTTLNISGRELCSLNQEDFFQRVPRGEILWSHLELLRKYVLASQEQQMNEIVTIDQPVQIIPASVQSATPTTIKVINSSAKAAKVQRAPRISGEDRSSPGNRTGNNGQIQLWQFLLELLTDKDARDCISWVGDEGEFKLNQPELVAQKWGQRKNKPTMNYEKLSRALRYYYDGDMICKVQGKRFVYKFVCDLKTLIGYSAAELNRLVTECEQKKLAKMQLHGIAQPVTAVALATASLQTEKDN
# How it was run: as §1
# [3] = target: T3, ERG (Homo sapiens, UniProt P11308 1-479)
# T3 sequence: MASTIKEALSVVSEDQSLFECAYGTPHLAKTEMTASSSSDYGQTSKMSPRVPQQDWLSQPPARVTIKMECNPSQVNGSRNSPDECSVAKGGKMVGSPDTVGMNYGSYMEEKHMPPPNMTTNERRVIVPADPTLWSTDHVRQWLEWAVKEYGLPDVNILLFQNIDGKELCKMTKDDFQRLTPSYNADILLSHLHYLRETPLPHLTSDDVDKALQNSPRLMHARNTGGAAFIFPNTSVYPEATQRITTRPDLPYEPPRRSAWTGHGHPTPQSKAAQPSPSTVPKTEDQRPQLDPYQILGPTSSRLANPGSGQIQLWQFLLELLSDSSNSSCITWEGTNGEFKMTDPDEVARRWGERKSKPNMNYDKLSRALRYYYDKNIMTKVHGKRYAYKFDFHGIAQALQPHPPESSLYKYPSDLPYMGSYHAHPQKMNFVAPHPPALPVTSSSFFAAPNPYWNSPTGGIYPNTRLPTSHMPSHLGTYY
# How it was run: as §1
# [4] = target: ELF1 (Homo sapiens, UniProt P32519 1-619)
# How it was run: as §1
# [5] = target: T4, EHF (Homo sapiens, UniProt Q9NZC4 1-300)
# T4 sequence: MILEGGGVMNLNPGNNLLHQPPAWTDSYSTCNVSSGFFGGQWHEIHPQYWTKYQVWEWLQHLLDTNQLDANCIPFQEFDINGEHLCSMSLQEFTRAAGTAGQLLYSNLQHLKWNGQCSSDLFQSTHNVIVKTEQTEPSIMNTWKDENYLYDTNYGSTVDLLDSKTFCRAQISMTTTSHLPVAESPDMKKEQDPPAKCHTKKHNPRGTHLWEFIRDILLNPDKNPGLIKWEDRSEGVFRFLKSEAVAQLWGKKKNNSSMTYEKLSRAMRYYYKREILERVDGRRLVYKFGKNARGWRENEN
# How it was run: as §1
# [6] = target: SPIB (Homo sapiens, UniProt Q01892 1-262)
# How it was run: as §1
# [7] = target: T5, ELK3 (Homo sapiens, UniProt P41970 1-407)
# T5 sequence: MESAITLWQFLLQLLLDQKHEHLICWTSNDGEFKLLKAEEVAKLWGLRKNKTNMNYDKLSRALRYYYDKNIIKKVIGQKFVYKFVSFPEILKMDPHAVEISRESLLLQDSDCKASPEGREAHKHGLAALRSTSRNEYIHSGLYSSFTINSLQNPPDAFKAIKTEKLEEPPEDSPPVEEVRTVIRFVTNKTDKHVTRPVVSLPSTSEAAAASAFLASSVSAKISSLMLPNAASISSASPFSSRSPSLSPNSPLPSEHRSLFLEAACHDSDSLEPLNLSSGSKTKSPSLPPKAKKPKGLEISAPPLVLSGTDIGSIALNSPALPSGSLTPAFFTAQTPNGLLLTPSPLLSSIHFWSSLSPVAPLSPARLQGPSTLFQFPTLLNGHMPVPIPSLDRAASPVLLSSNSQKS
# How it was run: as §1
# [8] = target: T6, SPIC (Homo sapiens, UniProt Q8N5J4 1-248)
# T6 sequence: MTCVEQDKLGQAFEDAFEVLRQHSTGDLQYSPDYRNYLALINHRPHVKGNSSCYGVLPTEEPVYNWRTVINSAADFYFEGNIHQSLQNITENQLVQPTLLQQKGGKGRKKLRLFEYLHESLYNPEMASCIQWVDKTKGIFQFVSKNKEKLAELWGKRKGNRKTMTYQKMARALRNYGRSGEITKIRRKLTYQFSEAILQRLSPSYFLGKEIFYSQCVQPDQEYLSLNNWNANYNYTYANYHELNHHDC
# How it was run: as §1
# [9] = target: ELF4 (Homo sapiens, UniProt Q99607 1-663)
# How it was run: as §1
# [10] = target: T7, ELK4 (Homo sapiens, UniProt P28324-2 1-405)
# T7 sequence: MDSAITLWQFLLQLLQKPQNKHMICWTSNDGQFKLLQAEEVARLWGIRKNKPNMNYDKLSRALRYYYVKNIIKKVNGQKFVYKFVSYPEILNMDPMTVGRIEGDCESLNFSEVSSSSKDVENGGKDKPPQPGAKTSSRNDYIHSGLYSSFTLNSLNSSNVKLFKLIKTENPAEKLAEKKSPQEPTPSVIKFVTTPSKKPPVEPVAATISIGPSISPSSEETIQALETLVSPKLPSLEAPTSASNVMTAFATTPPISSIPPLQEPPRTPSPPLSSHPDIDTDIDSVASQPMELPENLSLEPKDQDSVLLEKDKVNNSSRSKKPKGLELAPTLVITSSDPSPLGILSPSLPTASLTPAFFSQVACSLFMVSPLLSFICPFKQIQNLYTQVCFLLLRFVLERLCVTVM
# How it was run: as §1
# [11] = target: T8, ELF3 (Homo sapiens, UniProt P78545 1-371)
# T8 sequence: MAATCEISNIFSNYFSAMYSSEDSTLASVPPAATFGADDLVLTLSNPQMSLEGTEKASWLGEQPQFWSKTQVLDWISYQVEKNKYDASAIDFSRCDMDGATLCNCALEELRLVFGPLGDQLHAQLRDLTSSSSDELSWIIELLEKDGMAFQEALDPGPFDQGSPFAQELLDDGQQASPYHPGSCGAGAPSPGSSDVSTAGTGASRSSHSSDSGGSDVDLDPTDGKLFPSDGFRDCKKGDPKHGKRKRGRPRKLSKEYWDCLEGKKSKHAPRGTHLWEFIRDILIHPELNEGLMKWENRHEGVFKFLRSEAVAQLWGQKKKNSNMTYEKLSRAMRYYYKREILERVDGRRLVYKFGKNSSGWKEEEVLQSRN
# How it was run: as §1
# [12] = target: ETV1 (Homo sapiens, UniProt P50549 1-477)
# How it was run: as §1
# [13] = target: T9, ERF (Homo sapiens, UniProt P50548 1-548)
# T9 sequence: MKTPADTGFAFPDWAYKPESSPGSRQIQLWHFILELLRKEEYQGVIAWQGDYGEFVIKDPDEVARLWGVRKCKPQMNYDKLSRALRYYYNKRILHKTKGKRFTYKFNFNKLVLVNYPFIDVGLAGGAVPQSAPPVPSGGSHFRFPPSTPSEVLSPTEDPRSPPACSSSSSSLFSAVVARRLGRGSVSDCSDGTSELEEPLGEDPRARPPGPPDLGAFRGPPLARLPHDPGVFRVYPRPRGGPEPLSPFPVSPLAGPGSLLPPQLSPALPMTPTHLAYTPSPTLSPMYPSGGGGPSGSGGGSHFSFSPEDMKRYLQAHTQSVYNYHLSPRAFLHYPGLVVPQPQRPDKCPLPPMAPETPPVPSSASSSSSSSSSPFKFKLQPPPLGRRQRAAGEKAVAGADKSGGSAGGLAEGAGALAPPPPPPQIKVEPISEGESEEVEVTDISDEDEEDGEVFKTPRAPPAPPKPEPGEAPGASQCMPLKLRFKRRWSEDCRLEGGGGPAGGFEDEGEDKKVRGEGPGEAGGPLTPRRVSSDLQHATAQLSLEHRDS
# How it was run: as §1
# [14] = target: T10, ETV3L (Homo sapiens, UniProt Q6ZN32 1-361)
# T10 sequence: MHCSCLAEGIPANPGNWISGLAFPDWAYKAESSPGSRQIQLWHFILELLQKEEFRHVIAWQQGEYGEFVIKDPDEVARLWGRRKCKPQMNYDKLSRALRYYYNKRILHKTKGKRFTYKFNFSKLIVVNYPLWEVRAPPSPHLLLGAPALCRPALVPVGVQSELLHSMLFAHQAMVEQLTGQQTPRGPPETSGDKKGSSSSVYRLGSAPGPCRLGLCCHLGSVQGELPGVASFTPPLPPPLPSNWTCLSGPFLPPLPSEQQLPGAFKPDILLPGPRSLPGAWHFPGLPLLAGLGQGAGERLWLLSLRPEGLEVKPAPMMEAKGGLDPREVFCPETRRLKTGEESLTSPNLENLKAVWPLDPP
# How it was run: as §1
# [15] = target: T11, ETS2 (Homo sapiens, UniProt P15036 1-469)
# T11 sequence: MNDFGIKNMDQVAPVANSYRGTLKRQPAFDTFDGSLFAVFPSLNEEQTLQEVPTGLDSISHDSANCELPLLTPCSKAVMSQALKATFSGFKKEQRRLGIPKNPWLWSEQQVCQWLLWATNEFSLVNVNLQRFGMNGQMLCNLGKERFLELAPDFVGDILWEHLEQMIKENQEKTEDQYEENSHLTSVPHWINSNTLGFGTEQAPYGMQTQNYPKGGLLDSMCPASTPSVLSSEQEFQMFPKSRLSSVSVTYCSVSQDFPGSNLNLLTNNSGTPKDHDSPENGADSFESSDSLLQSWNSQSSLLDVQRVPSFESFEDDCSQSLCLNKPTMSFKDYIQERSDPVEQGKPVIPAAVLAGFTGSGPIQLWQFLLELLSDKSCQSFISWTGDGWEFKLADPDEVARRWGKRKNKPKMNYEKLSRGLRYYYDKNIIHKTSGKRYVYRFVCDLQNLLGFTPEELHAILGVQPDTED
# How it was run: as §1
# [16] = target: T12, ETV7 (Homo sapiens, UniProt Q9Y603 1-341)
# T12 sequence: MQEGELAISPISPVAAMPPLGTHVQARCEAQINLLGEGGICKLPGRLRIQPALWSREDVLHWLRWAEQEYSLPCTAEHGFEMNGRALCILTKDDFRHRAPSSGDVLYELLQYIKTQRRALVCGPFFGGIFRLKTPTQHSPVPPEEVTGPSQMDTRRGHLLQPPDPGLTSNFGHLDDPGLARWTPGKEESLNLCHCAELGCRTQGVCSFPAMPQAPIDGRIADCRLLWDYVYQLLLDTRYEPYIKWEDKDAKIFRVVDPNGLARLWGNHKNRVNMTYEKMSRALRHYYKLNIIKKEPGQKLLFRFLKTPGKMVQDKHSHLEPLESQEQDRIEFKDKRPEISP
# How it was run: as §1
# [17] = target: T13, ETV3 (Homo sapiens, UniProt P41162-2 1-143)
# T13 sequence: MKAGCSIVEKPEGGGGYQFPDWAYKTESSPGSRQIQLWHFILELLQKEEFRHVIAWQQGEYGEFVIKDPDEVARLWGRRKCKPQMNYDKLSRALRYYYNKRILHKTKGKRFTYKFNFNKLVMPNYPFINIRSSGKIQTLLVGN
# How it was run: as §1
# [18] = target: ETV6 (Homo sapiens, UniProt P41212 1-452)
# How it was run: as §1
# Sequence of ETV1 (P50549 whole entry): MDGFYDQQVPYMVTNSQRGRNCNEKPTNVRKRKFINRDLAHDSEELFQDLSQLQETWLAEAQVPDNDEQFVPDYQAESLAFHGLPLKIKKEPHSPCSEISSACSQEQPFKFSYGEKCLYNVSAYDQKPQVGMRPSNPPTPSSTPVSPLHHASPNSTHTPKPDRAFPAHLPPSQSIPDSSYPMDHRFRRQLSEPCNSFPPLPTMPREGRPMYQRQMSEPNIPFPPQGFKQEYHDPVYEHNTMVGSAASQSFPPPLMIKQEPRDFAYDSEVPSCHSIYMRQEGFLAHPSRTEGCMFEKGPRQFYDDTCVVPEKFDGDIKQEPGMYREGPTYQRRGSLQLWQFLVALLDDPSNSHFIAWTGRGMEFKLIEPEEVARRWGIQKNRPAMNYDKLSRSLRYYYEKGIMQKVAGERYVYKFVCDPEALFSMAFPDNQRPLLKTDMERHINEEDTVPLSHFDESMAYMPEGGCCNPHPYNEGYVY
# Sequence of SPIB (Q01892 whole entry): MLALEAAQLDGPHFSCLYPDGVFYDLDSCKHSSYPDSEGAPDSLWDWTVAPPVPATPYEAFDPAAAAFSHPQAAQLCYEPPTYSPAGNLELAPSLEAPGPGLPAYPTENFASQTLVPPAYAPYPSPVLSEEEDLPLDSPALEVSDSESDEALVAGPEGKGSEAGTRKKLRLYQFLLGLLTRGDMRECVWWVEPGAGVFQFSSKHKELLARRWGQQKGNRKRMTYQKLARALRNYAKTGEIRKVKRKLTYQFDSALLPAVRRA
# Sequence of ELF1 (P32519 whole entry): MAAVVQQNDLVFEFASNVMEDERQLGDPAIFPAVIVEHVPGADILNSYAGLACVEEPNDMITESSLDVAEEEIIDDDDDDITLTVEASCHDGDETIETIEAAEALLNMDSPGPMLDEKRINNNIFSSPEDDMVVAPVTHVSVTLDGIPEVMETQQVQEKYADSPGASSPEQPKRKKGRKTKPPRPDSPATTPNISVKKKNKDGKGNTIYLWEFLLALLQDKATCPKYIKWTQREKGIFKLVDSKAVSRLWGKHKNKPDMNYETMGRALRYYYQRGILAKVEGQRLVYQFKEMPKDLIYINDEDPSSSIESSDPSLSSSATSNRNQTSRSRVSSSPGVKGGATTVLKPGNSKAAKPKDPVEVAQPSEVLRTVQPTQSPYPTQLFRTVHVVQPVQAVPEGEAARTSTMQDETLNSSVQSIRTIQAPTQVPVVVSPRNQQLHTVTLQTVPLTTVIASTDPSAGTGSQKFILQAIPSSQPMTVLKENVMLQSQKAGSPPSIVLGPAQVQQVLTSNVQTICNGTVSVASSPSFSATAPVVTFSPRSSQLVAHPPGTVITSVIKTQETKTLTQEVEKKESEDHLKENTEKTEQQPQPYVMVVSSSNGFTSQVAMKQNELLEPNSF
# Sequence of ELF4 (Q99607 whole entry): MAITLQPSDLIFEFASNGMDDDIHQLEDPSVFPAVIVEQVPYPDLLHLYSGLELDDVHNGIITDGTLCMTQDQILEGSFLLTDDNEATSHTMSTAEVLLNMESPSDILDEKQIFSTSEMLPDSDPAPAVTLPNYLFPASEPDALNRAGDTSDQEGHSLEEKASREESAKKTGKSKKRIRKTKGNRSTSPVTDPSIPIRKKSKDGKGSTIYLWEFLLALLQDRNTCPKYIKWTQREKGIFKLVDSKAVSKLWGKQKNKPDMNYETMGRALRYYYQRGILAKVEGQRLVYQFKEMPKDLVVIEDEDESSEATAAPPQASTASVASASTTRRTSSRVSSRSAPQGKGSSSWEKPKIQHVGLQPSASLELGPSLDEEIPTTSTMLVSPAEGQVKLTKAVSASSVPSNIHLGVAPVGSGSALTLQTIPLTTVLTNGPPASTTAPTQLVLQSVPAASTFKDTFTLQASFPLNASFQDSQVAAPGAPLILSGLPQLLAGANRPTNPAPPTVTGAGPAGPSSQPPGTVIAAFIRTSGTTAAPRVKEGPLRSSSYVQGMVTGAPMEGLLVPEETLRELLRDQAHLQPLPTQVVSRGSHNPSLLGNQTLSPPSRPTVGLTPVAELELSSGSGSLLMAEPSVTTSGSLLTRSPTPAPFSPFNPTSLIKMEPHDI
# Sequence of ETV6 (P41212 whole entry): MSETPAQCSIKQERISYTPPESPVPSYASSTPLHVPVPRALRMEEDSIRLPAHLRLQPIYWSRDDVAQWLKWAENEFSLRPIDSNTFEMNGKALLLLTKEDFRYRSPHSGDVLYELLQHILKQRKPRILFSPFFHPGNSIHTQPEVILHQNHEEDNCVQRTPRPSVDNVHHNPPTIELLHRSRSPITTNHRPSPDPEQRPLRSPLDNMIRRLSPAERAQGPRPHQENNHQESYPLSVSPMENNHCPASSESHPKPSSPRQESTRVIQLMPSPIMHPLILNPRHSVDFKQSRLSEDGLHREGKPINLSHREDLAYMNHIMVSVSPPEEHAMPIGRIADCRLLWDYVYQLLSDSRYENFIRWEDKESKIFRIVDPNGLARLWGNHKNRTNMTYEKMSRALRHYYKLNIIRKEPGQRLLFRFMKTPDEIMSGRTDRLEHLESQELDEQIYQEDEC
sequence,measurement,setting,value
TACAGC,binding signal,[1],"1.01 fold enrichment (6-mer frequency, TF over GST control)"
same,binding signal,[2],"1.07 fold enrichment (6-mer frequency, TF over GST control)"
same,binding signal,[3],"1.06 fold enrichment (6-mer frequency, TF over GST control)"
same,binding signal,[4],"1.13 fold enrichment (6-mer frequency, TF over GST control)"
same,binding signal,[5],"1.06 fold enrichment (6-mer frequency, TF over GST control)"
same,binding signal,[6],"1.04 fold enrichment (6-mer frequency, TF over GST control)"
same,binding signal,[7],"1.06 fold enrichment (6-mer frequency, TF over GST control)"
same,binding signal,[8],"1.02 fold enrichment (6-mer frequency, TF over GST control)"
same,binding signal,[9],"1.13 fold enrichment (6-mer frequency, TF over GST control)"
same,binding signal,[10],"1.02 fold enrichment (6-mer frequency, TF over GST control)"
same,binding signal,[11],"1.16 fold enrichment (6-mer frequency, TF over GST control)"
same,binding signal,[12],"1.03 fold enrichment (6-mer frequency, TF over GST control)"
same,binding signal,[13],"1.16 fold enrichment (6-mer frequency, TF over GST control)"
same,binding signal,[14],"1.08 fold enrichment (6-mer frequency, TF over GST control)"
same,binding signal,[15],"1.1 fold enrichment (6-mer frequency, TF over GST control)"
same,binding signal,[16],"1.09 fold enrichment (6-mer frequency, TF over GST control)"
same,binding signal,[17],"1.02 fold enrichment (6-mer frequency, TF over GST control)"
same,binding signal,[18],"1.1 fold enrichment (6-mer frequency, TF over GST control)"
